Assay outcomes: PubChem, National Center for Advancing Translational Sciences (NCATS)
Shown are actives, neighbours in structure and some others; about 12% of the full set was active somewhere.
Sm TGR inh: qHTS Assay for the Inhibitors of Schistosoma Mansoni Peroxiredoxins; AID 485364, 2010; 360,000 tested, 3% active; Potency, µM (series often up to 114 µM), actives largely listed as inhibitors; Schistosoma mansoni thioredoxin glutathione reductase (TGR), Q962Y6; purified TGR, DTNB reduction, TNB absorbance 405 nm; active = well fitted inhibition curve with a large enough effect; inconclusive = small, poorly fitted or top-dose-only effect; inactive = no such curve, though single readings can be large or run the other way; note: nearly all actives have a fitted effect of over 60% in size
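Kinetic colorimetric format: TGR-catalysed, NADPH-driven DTNB reduction monitored via TNB absorbance. Enzyme dispensed at 20 nM; compound exposure 15 min at room temperature before reaction start.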
FMDV inh: High Throughput Screening for Foot and Mouth Disease Virus Antivirals; FMDV antiviral cell-based qHTS; Potency, µM (top dose mostly 57.9 µM), usual class: inhibitors; 410,000 tested, 1.2% active; AID 1159524, 2015; calls by dose curve; tested in HEK293T cells; note: read-out not given here; nearly all actives have a fitted effect of over 45% in size
Shiga toxin inh: A qHTS for Small Molecule Inhibitors of Shiga Toxin | Vero cells, Shiga toxin protein synthesis inhibition reporter | inhibition, % at 38.7 µM | 290,000 tested, 9.2% active | AID 2315, 2010; in the data active = inhibition mostly above about 28%, no sharp cut-off; inactive = mostly below about 43%
Cycloheximide cs: Cycloheximide Counterscreen for Small Molecule Inhibitors of Shiga Toxin; cell reporter, cycloheximide protein synthesis inhibition counterscreen; AID 2314, 2010; 300,000 tested, 12% active; max response, %; in the data active = max response mostly above about 13%, no sharp cut-off; inactive = mostly below about 14%; note: read at 38.3 µM for the half of the compounds with a filed dose
Numbers stand for hits.

What do the screens show for `O=c1[nH]c(SCc2cccc([N+](=O)[O-])c2)nc2[nH]ncc12`?
Sm TGR inh: inactive; FMDV inh: inactive; Shiga toxin inh: inactive; Cycloheximide cs: inactive

What do the screens show for `O=C(CN1C(=O)NC2(CCCC2)C1=O)Nc1nc2c(F)cc(F)cc2s1`?
Sm TGR inh: inactive; FMDV inh: inactive

How did Cc1ccccc1-n1cc(CNC(=O)CN2Cc3ccccc3OC(C)C2)cn1 (stereo not given) do in these assays?
FMDV inh: inactive

What do the screens show for `NC(=O)c1c(NC(=S)Nc2ccc(F)cc2)sc2c1CCCC2`?
Sm TGR inh: inactive; FMDV inh: inactive; Shiga toxin inh: inactive; Cycloheximide cs: 18

Results for Cc1ccc(-c2cc([C@H]3[C@H]4C=CC[C@@H](C)[C@@H]4C(=O)N3Cc3ccccc3)ccc2F)cc1 ?
Sm TGR inh: inactive; FMDV inh: inactive; Shiga toxin inh: inactive; Cycloheximide cs: inactive

How did CCc1ccc(C(=O)O)cc1 do in these assays?
Sm TGR inh: inactive; FMDV inh: inactive; Shiga toxin inh: inactive; Cycloheximide cs: inactive

How did COc1ccc(NC(=O)c2cc(SC)ccc2Cl)cc1 do in these assays?
Sm TGR inh: inactive; FMDV inh: inactive; Shiga toxin inh: inactive; Cycloheximide cs: inactive

How did Cn1c(SCC(=O)c2ccccc2)nnc1C1COc2ccccc2O1 (stereo not given) do in these assays?
Sm TGR inh: inactive; FMDV inh: inactive; Shiga toxin inh: inactive; Cycloheximide cs: 42.1

What do the screens show for `COc1ccc(CC(=O)N(Cc2ccccc2)c2cccc(C)c2)cc1OC`?
Sm TGR inh: inactive; FMDV inh: inconclusive; Shiga toxin inh: inactive; Cycloheximide cs: inactive

Results for O=C(Nc1ccc2c(c1)OCCO2)C1CCN(C(=O)c2ccc(Br)cc2)CC1 ?
Sm TGR inh: inactive; FMDV inh: inactive; Shiga toxin inh: inactive; Cycloheximide cs: 18

Results for Cc1nn(C)cc1CN1CCOc2ccc(CN3CCC(Oc4cccnc4)CC3)cc2C1 ?
FMDV inh: inactive

What do the screens show for `Fc1ccc(N/N=C/c2ccc(N3CCOCC3)cc2)c(F)c1`?
Sm TGR inh: inconclusive; FMDV inh: inactive; Shiga toxin inh: 75; Cycloheximide cs: 34

Results for COc1cccc(Nc2ccc(Nc3cccc(OC)c3)nn2)c1 ?
Sm TGR inh: inactive; FMDV inh: inactive; Shiga toxin inh: inactive; Cycloheximide cs: inactive

How did COc1ccccc1NC(=O)Nc1ccc(C(=O)N2CCCCC2)cc1 do in these assays?
Sm TGR inh: inactive; FMDV inh: inactive; Shiga toxin inh: 80; Cycloheximide cs: 27

How did Cc1scc(C(=O)N/N=C/c2ccsc2)c1C do in these assays?
Sm TGR inh: inactive; FMDV inh: inactive; Shiga toxin inh: 52; Cycloheximide cs: 84

Results for CCN(C(=O)c1cc2c(=O)oc3ccccc3c2s1)c1ccccc1F ?
Sm TGR inh: inactive; FMDV inh: inactive

Results for Cc1cc(C)cc(OC(C)C(=O)Nc2c(C(=O)c3ccccc3)oc3ccccc23)c1 (stereo not given) ?
Sm TGR inh: inactive; FMDV inh: inactive

How did O=C1C(=O)N(C2CCS(=O)(=O)C2)C(c2cccc(O)c2)/C1=C(/O)c1ccc(Cl)cc1 (stereo not given) do in these assays?
Sm TGR inh: 56.2µM; FMDV inh: inactive; Shiga toxin inh: inactive; Cycloheximide cs: inactive

How did CCN(CC)c1cc(C)c2cc(NC(=O)/C=C/c3ccccc3OC(C)C)ccc2n1 do in these assays?
Sm TGR inh: inactive; FMDV inh: inactive

Results for CCN1C(=NCCCCO)N[C@@H](c2ccccc2)C(C(=O)OC)=C1C ?
Sm TGR inh: inactive; Shiga toxin inh: inactive; Cycloheximide cs: inactive

How did Cc1cccc(N(Cc2ccccc2)C(=O)CCl)c1 do in these assays?
Sm TGR inh: 14µM; FMDV inh: 13µM; Shiga toxin inh: inactive; Cycloheximide cs: inactive

How did CCOC(=O)c1c(C)[nH]c(C(=O)OC(C)C(=O)NCc2ccccc2)c1C (stereo not given) do in these assays?
Sm TGR inh: inactive; FMDV inh: inactive

What do the screens show for `CCN(C(=O)C1CCCN(c2ncnc3c2nc2n3CCCCC2)C1)c1cccc(C)c1` (stereo not given)?
Sm TGR inh: inactive; FMDV inh: inconclusive

How did COc1cc(OC)c(NC(=O)Nc2sc3nc4n(c(=O)c3c2C)CCC(C)CC4)cc1Cl (stereo not given) do in these assays?
Sm TGR inh: inactive; FMDV inh: inconclusive

How did O=C(O)C(C(=O)/C=C/c1ccco1)=C1SCCS1 do in these assays?
Sm TGR inh: inactive; FMDV inh: inactive; Shiga toxin inh: 74; Cycloheximide cs: 27

What do the screens show for `COCCOC(=O)C1=C(C)NC(=O)NC1c1cn(-c2ccccc2)nc1-c1ccccc1` (stereo not given)?
Sm TGR inh: inactive; FMDV inh: inactive

Results for O=C(NNC(=O)C1CC1c1ccccc1)Nc1ccccc1 (stereo not given) ?
Sm TGR inh: inactive; FMDV inh: inactive; Shiga toxin inh: inactive; Cycloheximide cs: inactive

What do the screens show for `CC(=O)C1=NOC(CNc2ncc(C(F)(F)F)cc2Cl)C1` (stereo not given)?
Sm TGR inh: inactive; FMDV inh: inactive; Shiga toxin inh: inactive; Cycloheximide cs: 17

How did Cc1c(NC(=O)c2sc3ccccc3c2Cl)cccc1-c1nc2ccccc2o1 do in these assays?
Sm TGR inh: inactive; FMDV inh: inactive

Results for O=C(NN=C1CCCCCC1)c1cc2ccccc2cc1O ?
Sm TGR inh: inactive; FMDV inh: inactive; Shiga toxin inh: inactive; Cycloheximide cs: inactive

What do the screens show for `CN(Cc1cnccn1)Cc1c(C(=O)N2CCc3ccccc3C2)nc2ccc(Cl)cn12`?
Sm TGR inh: inactive; FMDV inh: inactive; Shiga toxin inh: inactive; Cycloheximide cs: inactive

What do the screens show for `O=C(N/N=C/C=C/c1ccco1)c1ccncc1`?
Sm TGR inh: 28µM; FMDV inh: inactive; Shiga toxin inh: inactive; Cycloheximide cs: inactive

Results for CCOc1ccc(C(=O)NCC(=O)N2CCN(c3ccccc3O)CC2)cc1 ?
Sm TGR inh: inactive; FMDV inh: inactive; Shiga toxin inh: inactive; Cycloheximide cs: inactive

How did CC(/C=C/c1ccco1)=N\NC(=O)c1cccc(Cl)c1 do in these assays?
Sm TGR inh: inactive; FMDV inh: inactive; Shiga toxin inh: inactive; Cycloheximide cs: 35

How did COc1cc(/C=N/N(C)C)cc(Br)c1O do in these assays?
Sm TGR inh: inactive; FMDV inh: inactive; Shiga toxin inh: inactive; Cycloheximide cs: inactive

What do the screens show for `S=C(NCCc1ccccn1)NC1CCCCC1`?
Sm TGR inh: inactive; FMDV inh: inactive; Shiga toxin inh: 27; Cycloheximide cs: 42

How did CC[C@H](C)[C@H](NC(=O)[C@H](C)NC(=O)CNC(=O)[C@H](CCCN=C(N)N)NC(=O)[C@H](C)NC(=O)[C@H](CC(C)C)NC(=O)[C@H](CCC(=O)O)NC(=O)[C@H](CC(C)C)NC(=O)[C@H](C)NC(=O)[C@@H](N)CCC(=O)O)C(=O)N[C@@H](Cc1ccccc1)C(=O)N[C@@H](CCC(N)=O)C(=O)N[C@@H](C)C(=O)O do in these assays?
Shiga toxin inh: inactive; Cycloheximide cs: inactive

What do the screens show for `O=C(Nc1cccc(S(=O)(=O)C(F)F)c1)c1ccc(Cl)c(S(=O)(=O)N2CCOCC2)c1`?
Sm TGR inh: inactive; FMDV inh: 39.8µM; Shiga toxin inh: inactive; Cycloheximide cs: inactive

Results for CCC(Sc1n[nH]c(=O)[nH]c1=O)C(=O)OCc1ccccc1 (stereo not given) ?
Sm TGR inh: inactive; FMDV inh: 1.8µM; Shiga toxin inh: inactive; Cycloheximide cs: inactive
